From PubChem BioAssay AID1851 (National Center for Advancing Translational Sciences (NCATS), 2009) come the findings set out here.

Molecules are shown by their SMILES. The whole screen tested about 16,000 compounds, of which about 5,100 (32%) were called active. Not shown: some 25% with an inconclusive outcome. Calls follow the shape of the dose curve; as a rule, active = well fitted curve in the direction sought with a large enough effect; inconclusive = small, poorly fitted or top-dose-only effect, or effect the other way; inactive = no such curve, though single readings can be large or run the other way. Some of the results follow.
% is scaled to controls: 0 for no effect and ±100 for the full control effect.

The target of the assay is Cytochrome P450 3A4 (Homo sapiens) (UniProt P08684). Kind of assay: Cytochrome panel assay with activity outcomes. To be noted: recombinant CYP, pro-luciferin dealkylation, luminescence, p450-cyp3a4; series mostly up to 57.1 µM; activity, negative = inhibition: at the top concentration.
Chain of Cytochrome P450 3A4 (Homo sapiens) (P08684 whole entry, looked up): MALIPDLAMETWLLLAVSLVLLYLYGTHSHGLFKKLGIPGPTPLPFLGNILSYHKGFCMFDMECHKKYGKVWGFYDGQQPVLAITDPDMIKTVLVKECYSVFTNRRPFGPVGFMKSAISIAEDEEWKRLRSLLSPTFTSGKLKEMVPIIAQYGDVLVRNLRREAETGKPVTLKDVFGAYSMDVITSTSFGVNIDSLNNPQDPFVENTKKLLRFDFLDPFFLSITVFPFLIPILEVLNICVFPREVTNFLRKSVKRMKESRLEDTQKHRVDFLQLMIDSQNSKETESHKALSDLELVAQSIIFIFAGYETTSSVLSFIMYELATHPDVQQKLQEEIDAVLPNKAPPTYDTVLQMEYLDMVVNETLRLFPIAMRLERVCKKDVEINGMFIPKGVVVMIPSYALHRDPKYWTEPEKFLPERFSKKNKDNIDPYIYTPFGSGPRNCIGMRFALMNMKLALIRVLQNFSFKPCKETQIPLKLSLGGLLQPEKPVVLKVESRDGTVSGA
On to `CC(C)=CCNc1ncnc2nc[nH]c12`, for which the activity, negative = inhibition is -14.9% [at 11.4 µM] (inactive).

`O=C(NC1CCCCC1)c1ccc(COCC(F)(F)F)o1`: the “activity, negative = inhibition” value is -17% (inactive).

Turning to `COc1ncc2nc(-c3cc(F)cc(F)c3)c(=O)n(-c3ccccc3)c2n1`, the “activity, negative = inhibition” value is -23.8% (inactive).

`Cc1ccc(-n2ccnc2SCC(=O)N(CC(C)C)C2CCS(=O)(=O)C2)c(C)c1` (configuration not stated): the activity, negative = inhibition is -16.9% [at 2.29 µM] (inactive).

For the compound `COc1cc(CNCCN2CCOCC2)ccc1OCc1ccccc1Cl`, the AC50 (commonly the midpoint of the concentration-response curve, whichever way the signal moves) is 15.8 µM (active).

As to `CC1CCN(CCc2nc3cc(NC(=O)NC4CCCCC4)ccc3n2C)CC1`, the “activity, negative = inhibition” value is -7.07% (inactive).

Take `CCOc1ccc(C(C)=O)cc1N1C(=O)C2C3C=CC(C3=C(C)C)C2C1=O` (configuration not stated): the AC50 is 11.2 µM (active).

For `COC(=O)c1cc(OC)c(OC)cc1NC(=O)CSc1ccc(C)cc1`, the AC50 is 1.58 µM (active).

Turning to `Cc1ccc(S(=O)(=O)Nc2cc(=O)[nH]c3c2CCC3)cc1`, the AC50 was 3.16 µM (active).

With `CSc1cc(C)nc(NC(C)=O)n1`, the “activity, negative = inhibition” value was -0.518% (inactive).

For the compound `CN(C)c1ncc2nc(-c3ccccc3)c(=O)n(C)c2n1`, the “activity, negative = inhibition” value is -29.7% (inactive).

Turning to `COC(=O)C1=C(NC(=O)c2cccs2)CCS1`, the AC50 is 15.8 µM (active).

Consider `Cc1ccc(NC2=NC(c3ccccc3)n3c(nc(C)cc3=O)N2)c(C)c1` (configuration not stated), for which the AC50 was 14.1 µM (active).

In the case of `Cn1c(-c2ccc(F)cc2)cnc1NCc1cccc(F)c1`, the AC50 is 8.91 µM (active).

For the compound `COC(=O)C1(Cc2ccccc2)C=C2C(=C(C(C)C)C(=O)C2C)CN1` (configuration not stated), the AC50 is 7.94 µM (active).

Regarding `O=C1Nc2ccccc2Nc2ncccc21`, the “activity, negative = inhibition” value is 16% (inactive).

`CCOC(=O)c1oc2ccccc2c1NC(=O)c1cc(OC)cc(OC)c1`: the AC50 is 7.94 µM (active).

Regarding `CCCCCCCCCCCCCCC/C=C\[C@H](O)[C@@H](NC(=O)CCCCCCCCCCCCC)OC` (tested in a mixture with another compound), the “activity, negative = inhibition” value is 15.6% (inactive).

As to `Cc1ccccc1-c1nc(NC2CC2)c2ccccc2n1`, the half-maximal activity concentration (AC50) was 3.98 µM (active).

`COc1ccc(O[C@H]2C=C[C@@H](c3ccccc3)O[C@H]2CO/N=C2/c3cc(OC)ccc3O[C@@H](c3cccc(OC)c3)[C@H]2O)cc1`: the AC50 is 3.16 µM (active).

Take `Cc1ccc(S(=O)(=O)N(C)c2cc(S(=O)(=O)N3CCC(C)CC3)c(C)cc2C)cc1`: the AC50 is 2.51 µM (active).

`COc1ccccc1CC(=N)N1C[C@@H]2C(=O)CCC(c3ccccc3)(c3ccccc3)[C@@H]2C1`: the concentration at half-maximal activity (AC50) is 3.16 µM (active).

In the case of `CCOc1ccccc1Nc1ccc(N)cc1S(=O)(=O)O`, the activity, negative = inhibition was -9.59% [at 11.4 µM] (inactive).

As for `CCC/C=C(\CCC)C(NC(=O)c1cccs1)c1ccc(C(=O)OC)cc1` (configuration not stated), the half-maximal activity concentration (AC50) is 1.26 µM (active).

With `c1csc(CNCCCN2CCOCC2)c1`, the “activity, negative = inhibition” value is -5.52% (inactive).

For `Fc1cc(Br)ccc1NC(=S)NCCc1ccccc1`, the AC50 is 15.8 µM (active).

On to `O=c1ccc(-c2ccccc2)n[nH]1`, for which the activity, negative = inhibition is -16.6% [at 11.4 µM] (inactive).

Take `C=CCn1c(SC(C)C(=O)NCc2ccc3c(c2)OCO3)nc2scc(-c3ccccc3)c2c1=O` (configuration not stated): the AC50 is 0.562 µM (active).

As to `CCCC/C=C/C(NC(=O)Oc1cccc(C(F)(F)F)c1)c1ccccc1` (configuration not stated), the AC50 was 15.8 µM (active).

`O=C(NCCN1CCOCC1)c1nn2c(c1Cl)NC(c1ccccc1)CC2C(F)(F)F` (configuration not stated): the AC50 is 7.08 µM (active).

Turning to `Cc1cc(OCCn2cc(/C(N)=N/O)c3ccccc32)ccc1Cl`, the AC50 is 11.2 µM (active).

Regarding `COc1ccccc1-c1cncnc1N(C)Cc1ccco1`, the AC50 was 1.26 µM (active).

As for `CN=C1S/C(=C\c2ccc(Sc3ccc(Cl)cc3)o2)C(=O)N1C`, the “activity, negative = inhibition” value was -13.3% (inactive).

On to `O=C(NCCc1ccc(Cl)cc1)c1ncn[nH]1`, for which the activity, negative = inhibition is -0.238% [at 2.29 µM] (inactive).

On to `Cc1n[nH]c2ccccc2c1=O`, for which the “activity, negative = inhibition” value was -6.8% [at 11.4 µM] (inactive).

On to `c1ccc(SCCc2ccncc2)cc1`, for which the AC50 is 2.51 µM (active).

On to `O=C(/C=C/c1ccc(Cl)cc1)NCCSc1ccccc1`, for which the “activity, negative = inhibition” value is 0.692% (inactive).

For `CC(C)C(=O)C(C)(C)CCc1ccccn1`, the activity, negative = inhibition was -11% [at 11.4 µM] (inactive).

Consider `Nc1nc(NCc2ccccc2)nc(Nc2cccc(F)c2)c1[N+](=O)[O-]`, for which the “activity, negative = inhibition” value is -2.74% (inactive).

Take `CC(=O)Nc1ccc(-c2cc(-c3ccc(NC(C)=O)cc3)nc(-c3ccccc3)n2)cc1`: the activity, negative = inhibition was -4.31% [at 2.29 µM] (inactive).

`CC(=O)Nc1nonc1NC(=O)c1ccc(C(C)(C)C)cc1`: the activity, negative = inhibition was -6.73% [at 11.4 µM] (inactive).

As for `CC(Cc1ccccc1)C(=O)NCc1ccccn1` (configuration not stated), the “activity, negative = inhibition” value was -42.9% (inactive).

Take `CCCS(=O)(=O)N1CCCC(C(=O)NCCCOC(C)C)C1` (configuration not stated): the “activity, negative = inhibition” value was -4.73% (inactive).

For `O=C(O)c1cc(=O)cc(C(=O)O)[nH]1`, the “activity, negative = inhibition” value was -8.24% (inactive).

On to `COc1cccc([C@@H]2Oc3ccc(OC)cc3/C(=N/O[C@@H](C)c3cn([C@H]4COC[C@H]4O)nn3)[C@@H]2O)c1`, for which the AC50 is 3.16 µM (active).

In the case of `CS(=O)(=O)N1CCC2(CCN(C(=O)Nc3cccc(C#N)c3)CC2)CC1`, the “activity, negative = inhibition” value is -0.782% (inactive).

Take `O=C(O)C/C(=C\c1ccco1)C(=O)O`: the activity, negative = inhibition is -18.3% [at 11.4 µM] (inactive).

In the case of `Cc1sc(N/N=C/c2cccnc2)nc1-c1ccccc1`, the activity, negative = inhibition is 20.5% [at 2.29 µM] (inactive).

With `COC(=O)[C@@]1(Cc2ccc(F)cc2)[C@@H]2[C@@H](CC(=O)[C@H]2CC(=O)C(=O)N2CCCC2)CN1C(=O)c1ccccc1`, the AC50 is 1.58 µM (active).

For the compound `COc1cc(CNCc2cccs2)ccc1OCC(N)=O`, the “activity, negative = inhibition” value is -8.51% (inactive).

As to `CCOc1ccc(N2C(=O)CN=C2Nc2ccccc2F)cc1`, the activity, negative = inhibition was 3.08% [at 2.29 µM] (inactive).

`Cc1ccc(C(=O)NC(=S)NCC2CCCO2)cc1` (configuration not stated): the “activity, negative = inhibition” value was -7.78% [at 2.29 µM] (inactive).

For the compound `CC(=O)c1ccc(N2CCC(c3cc(-c4ccc(Cl)cc4Cl)n[nH]3)CC2)c([N+](=O)[O-])c1`, the AC50 was 12.6 µM (active).

Consider `Clc1ccc(Cl)c(OCc2cc(-c3ccccc3Cl)on2)c1`, for which the “activity, negative = inhibition” value is 10.7% (inactive).

For `Cc1[nH]c(=O)c(C(=O)/C=C/c2ccccc2F)c2c1CCCC2`, the AC50 is 11.2 µM (active).

On to `Oc1ccc(Cl)cc1C=Nc1cnc2ccccc2c1`, for which the activity, negative = inhibition is -12.5% [at 11.4 µM] (inactive).

`OC(CN1CCCCC1)CN1CCCCC1`: the “activity, negative = inhibition” value is 12.3% (inactive).

As for `CCn1c(=O)[nH]c2ccccc2c1=O`, the activity, negative = inhibition is 5.24% [at 2.29 µM] (inactive).

With `COc1ccc2c(c1)OC1=C(C(=O)CCC1)C2C1=C(O)CCCC1=O` (configuration not stated), the “activity, negative = inhibition” value is -28% (inactive).

On to `C/C(=N\NC(=O)c1ccccc1C)c1ccc(NC(=O)c2cccs2)cc1`, for which the activity, negative = inhibition is -4.96% [at 2.29 µM] (inactive).

As to `CCCCN(C)S(=O)(=O)c1ccc(C(=O)Nc2nnc(CSC)o2)cc1`, the “activity, negative = inhibition” value was 24% (inactive).

On to `O=C(N/N=C/c1cccc([N+](=O)[O-])c1)c1cc2c(ccc3ccccc32)o1`, for which the activity, negative = inhibition is -7.91% [at 2.29 µM] (inactive).
